# Measured values reported in article PMC11006913.
# Columns and labels:
# Assay in all cases: PBM; 200 nM protein, PBS
# Conditions in all cases: dsDNA, one strand shown
# [1] = molecular target: HOXB9 (Homo sapiens, UniProt P17482 171-250, T197M)
# [2] = molecular target: HOXB9 (Homo sapiens, UniProt P17482 171-250)
# [3] = molecular target: HOXB9 (Homo sapiens, UniProt P17482 171-250, R186Q)
# [4] = molecular target: HOXA2 (Homo sapiens, UniProt O43364 129-215, R185T)
# [5] = molecular target: HOXA2 (Homo sapiens, UniProt O43364 129-215, R185K)
# [6] = molecular target: HOXA2 (Homo sapiens, UniProt O43364 129-215, Y150S)
# [7] = molecular target: HOXA2 (Homo sapiens, UniProt O43364 129-215)
# [8] = molecular target: MSX2 (Homo sapiens, UniProt P35548 130-214, R199I)
# [9] = molecular target: HOXD13 (Homo sapiens, UniProt P35453 263-343, T313R)
# [10] = molecular target: HOXD13 (Homo sapiens, UniProt P35453 263-343)
# [11] = molecular target: MSX2 (Homo sapiens, UniProt P35548 130-214)
# [12] = molecular target: PROP1 (Homo sapiens, UniProt O75360 56-141)
# [13] = molecular target: PROP1 (Homo sapiens, UniProt O75360 56-141, R99H)
# [14] = molecular target: HOXD13 (Homo sapiens, UniProt P35453 263-343, T313A)
# [15] = molecular target: PROP1 (Homo sapiens, UniProt O75360 56-141, F88S)
# [16] = molecular target: MSX2 (Homo sapiens, UniProt P35548 130-214, F161Y)
# [17] = molecular target: T1, SIX6 (Homo sapiens, UniProt O95475 114-200, L167I)
# T1 sequence: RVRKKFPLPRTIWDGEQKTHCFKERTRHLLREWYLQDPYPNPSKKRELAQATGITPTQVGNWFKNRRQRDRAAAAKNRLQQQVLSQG
# [18] = molecular target: ALX3 (Homo sapiens, UniProt O95076 139-225, N203Q)
# [19] = molecular target: NKX3-2 (Homo sapiens, UniProt P78367 192-278, P234S)
# [20] = molecular target: NKX3-2 (Homo sapiens, UniProt P78367 192-278)
# Chain of NKX3-2 (Homo sapiens, UniProt P78367 192-278) (P78367 192-278): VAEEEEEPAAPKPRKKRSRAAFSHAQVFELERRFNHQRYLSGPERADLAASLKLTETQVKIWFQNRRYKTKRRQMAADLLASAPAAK
# Chain of NKX3-2 (Homo sapiens, UniProt P78367 192-278, P234S) (P78367 192-278 P234S): as the sequence (P78367 192-278) above, with P43S counted along it
# Chain of HOXB9 (Homo sapiens, UniProt P17482 171-250) (P17482 171-250): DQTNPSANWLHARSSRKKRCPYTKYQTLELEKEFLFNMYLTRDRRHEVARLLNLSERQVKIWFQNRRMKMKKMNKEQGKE
# Chain of HOXB9 (Homo sapiens, UniProt P17482 171-250, R186Q) (P17482 171-250 R186Q): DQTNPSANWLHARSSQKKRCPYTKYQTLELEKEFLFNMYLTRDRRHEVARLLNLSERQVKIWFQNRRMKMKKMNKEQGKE
# Chain of HOXB9 (Homo sapiens, UniProt P17482 171-250, T197M) (P17482 171-250 T197M): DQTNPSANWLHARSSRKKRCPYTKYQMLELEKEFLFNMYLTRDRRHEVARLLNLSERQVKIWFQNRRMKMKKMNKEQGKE
# Chain of HOXA2 (Homo sapiens, UniProt O43364 129-215) (O43364 129-215): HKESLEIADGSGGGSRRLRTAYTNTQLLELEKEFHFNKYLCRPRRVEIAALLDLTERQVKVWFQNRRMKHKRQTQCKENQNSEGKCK
# Chain of HOXA2 (Homo sapiens, UniProt O43364 129-215, Y150S) (O43364 129-215 Y150S): as the sequence (O43364 129-215) above, with Y22S counted along it
# Chain of HOXA2 (Homo sapiens, UniProt O43364 129-215, R185T) (O43364 129-215 R185T): as the sequence (O43364 129-215) above, with R57T counted along it
# Chain of HOXA2 (Homo sapiens, UniProt O43364 129-215, R185K) (O43364 129-215 R185K): as the sequence (O43364 129-215) above, with R57K counted along it
# Chain of HOXD13 (Homo sapiens, UniProt P35453 263-343, T313A) (P35453 263-343 T313A): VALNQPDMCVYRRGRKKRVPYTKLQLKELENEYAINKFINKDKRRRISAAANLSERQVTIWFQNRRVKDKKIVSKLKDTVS
# Chain of ALX3 (O95076 139-225 N203Q): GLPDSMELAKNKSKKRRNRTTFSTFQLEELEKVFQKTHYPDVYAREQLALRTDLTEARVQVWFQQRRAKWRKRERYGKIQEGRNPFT
# Chain of MSX2 (Homo sapiens, UniProt P35548 130-214) (P35548 130-214): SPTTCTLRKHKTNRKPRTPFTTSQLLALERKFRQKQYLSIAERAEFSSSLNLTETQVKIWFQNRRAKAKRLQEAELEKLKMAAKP
# Chain of MSX2 (Homo sapiens, UniProt P35548 130-214, F161Y) (P35548 130-214 F161Y): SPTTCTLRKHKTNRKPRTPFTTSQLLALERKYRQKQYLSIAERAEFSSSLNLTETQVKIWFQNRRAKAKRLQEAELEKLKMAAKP
# Chain of HOXD13 (Homo sapiens, UniProt P35453 263-343) (P35453 263-343): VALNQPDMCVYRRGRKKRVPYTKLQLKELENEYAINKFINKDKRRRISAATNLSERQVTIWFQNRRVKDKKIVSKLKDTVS
# Chain of PROP1 (Homo sapiens, UniProt O75360 56-141, R99H) (O75360 56-141 R99H): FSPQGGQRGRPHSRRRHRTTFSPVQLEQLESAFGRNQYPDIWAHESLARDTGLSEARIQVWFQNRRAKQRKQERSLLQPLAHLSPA
# Chain of MSX2 (Homo sapiens, UniProt P35548 130-214, R199I) (P35548 130-214 R199I): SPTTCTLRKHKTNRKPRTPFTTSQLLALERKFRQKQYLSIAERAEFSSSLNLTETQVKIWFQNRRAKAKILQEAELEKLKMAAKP
# Chain of HOXD13 (Homo sapiens, UniProt P35453 263-343, T313R) (P35453 263-343 T313R): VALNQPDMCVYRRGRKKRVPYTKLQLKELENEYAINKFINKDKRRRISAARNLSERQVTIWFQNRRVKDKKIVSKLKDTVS
# Chain of PROP1 (Homo sapiens, UniProt O75360 56-141, F88S) (O75360 56-141 F88S): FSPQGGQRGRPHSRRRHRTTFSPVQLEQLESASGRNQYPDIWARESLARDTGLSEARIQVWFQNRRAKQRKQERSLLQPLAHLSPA
# Chain of PROP1 (Homo sapiens, UniProt O75360 56-141) (O75360 56-141): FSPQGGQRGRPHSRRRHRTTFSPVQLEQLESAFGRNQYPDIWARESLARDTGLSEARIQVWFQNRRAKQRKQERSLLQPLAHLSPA
sequence,measurement,setting,value
CCCCGGAC,binding signal,[1],"8.48 upbm affinity estimate (log intensity, higher = more binding, comparable within an allelic series)"
same,binding signal,[2],"8.48 upbm affinity estimate (log intensity, higher = more binding, comparable within an allelic series)"
same,binding signal,[3],"8.49 upbm affinity estimate (log intensity, higher = more binding, comparable within an allelic series)"
AAGTTATC,binding signal,[1],"9.1 upbm affinity estimate (log intensity, higher = more binding, comparable within an allelic series)"
same,binding signal,[2],"9.66 upbm affinity estimate (log intensity, higher = more binding, comparable within an allelic series)"
CGCCGGAC,binding signal,[1],"8.48 upbm affinity estimate (log intensity, higher = more binding, comparable within an allelic series)"
same,binding signal,[4],"7.23 upbm affinity estimate (log intensity, higher = more binding, comparable within an allelic series)"
same,binding signal,[2],"8.46 upbm affinity estimate (log intensity, higher = more binding, comparable within an allelic series)"
same,binding signal,[5],"10.4 upbm affinity estimate (log intensity, higher = more binding, comparable within an allelic series)"
same,binding signal,[3],"8.52 upbm affinity estimate (log intensity, higher = more binding, comparable within an allelic series)"
same,binding signal,[6],"10.4 upbm affinity estimate (log intensity, higher = more binding, comparable within an allelic series)"
same,binding signal,[7],"7.32 upbm affinity estimate (log intensity, higher = more binding, comparable within an allelic series)"
GAACCGGC,binding signal,[1],"8.52 upbm affinity estimate (log intensity, higher = more binding, comparable within an allelic series)"
same,binding signal,[4],"7.08 upbm affinity estimate (log intensity, higher = more binding, comparable within an allelic series)"
same,binding signal,[2],"8.43 upbm affinity estimate (log intensity, higher = more binding, comparable within an allelic series)"
same,binding signal,[5],"10.2 upbm affinity estimate (log intensity, higher = more binding, comparable within an allelic series)"
same,binding signal,[3],"8.48 upbm affinity estimate (log intensity, higher = more binding, comparable within an allelic series)"
same,binding signal,[6],"10.4 upbm affinity estimate (log intensity, higher = more binding, comparable within an allelic series)"
same,binding signal,[7],"7.09 upbm affinity estimate (log intensity, higher = more binding, comparable within an allelic series)"
CCGCAGCC,binding signal,[1],"8.52 upbm affinity estimate (log intensity, higher = more binding, comparable within an allelic series)"
same,binding signal,[2],"8.38 upbm affinity estimate (log intensity, higher = more binding, comparable within an allelic series)"
same,binding signal,[8],"9.47 upbm affinity estimate (log intensity, higher = more binding, comparable within an allelic series)"
same,binding signal,[9],"9.38 upbm affinity estimate (log intensity, higher = more binding, comparable within an allelic series)"
same,binding signal,[10],"9.33 upbm affinity estimate (log intensity, higher = more binding, comparable within an allelic series)"
same,binding signal,[11],"9.43 upbm affinity estimate (log intensity, higher = more binding, comparable within an allelic series)"
same,binding signal,[12],"6.67 upbm affinity estimate (log intensity, higher = more binding, comparable within an allelic series)"
same,binding signal,[13],"6.75 upbm affinity estimate (log intensity, higher = more binding, comparable within an allelic series)"
same,binding signal,[14],"9.43 upbm affinity estimate (log intensity, higher = more binding, comparable within an allelic series)"
same,binding signal,[3],"8.47 upbm affinity estimate (log intensity, higher = more binding, comparable within an allelic series)"
same,binding signal,[15],"6.52 upbm affinity estimate (log intensity, higher = more binding, comparable within an allelic series)"
same,binding signal,[16],"9.45 upbm affinity estimate (log intensity, higher = more binding, comparable within an allelic series)"
GTCCGGCA,binding signal,[1],"8.68 upbm affinity estimate (log intensity, higher = more binding, comparable within an allelic series)"
same,binding signal,[2],"8.51 upbm affinity estimate (log intensity, higher = more binding, comparable within an allelic series)"
same,binding signal,[3],"8.52 upbm affinity estimate (log intensity, higher = more binding, comparable within an allelic series)"
CGTAGGCC,binding signal,[1],"8.47 upbm affinity estimate (log intensity, higher = more binding, comparable within an allelic series)"
same,binding signal,[2],"8.61 upbm affinity estimate (log intensity, higher = more binding, comparable within an allelic series)"
same,binding signal,[3],"8.63 upbm affinity estimate (log intensity, higher = more binding, comparable within an allelic series)"
GCCGCAGA,binding signal,[1],"8.65 upbm affinity estimate (log intensity, higher = more binding, comparable within an allelic series)"
same,binding signal,[2],"8.62 upbm affinity estimate (log intensity, higher = more binding, comparable within an allelic series)"
same,binding signal,[3],"8.62 upbm affinity estimate (log intensity, higher = more binding, comparable within an allelic series)"
GAAGCGGC,binding signal,[1],"8.49 upbm affinity estimate (log intensity, higher = more binding, comparable within an allelic series)"
same,binding signal,[2],"8.36 upbm affinity estimate (log intensity, higher = more binding, comparable within an allelic series)"
same,binding signal,[3],"8.37 upbm affinity estimate (log intensity, higher = more binding, comparable within an allelic series)"
GAGCGCAA,binding signal,[1],"8.55 upbm affinity estimate (log intensity, higher = more binding, comparable within an allelic series)"
same,binding signal,[2],"8.29 upbm affinity estimate (log intensity, higher = more binding, comparable within an allelic series)"
same,binding signal,[3],"8.48 upbm affinity estimate (log intensity, higher = more binding, comparable within an allelic series)"
CACGCCTC,binding signal,[1],"8.36 upbm affinity estimate (log intensity, higher = more binding, comparable within an allelic series)"
same,binding signal,[2],"8.42 upbm affinity estimate (log intensity, higher = more binding, comparable within an allelic series)"
same,binding signal,[3],"8.39 upbm affinity estimate (log intensity, higher = more binding, comparable within an allelic series)"
ATGGTGTC,binding signal,[17],"9.97 upbm affinity estimate (log intensity, higher = more binding, comparable within an allelic series)"
ATTAACAA,binding signal,[1],"9.96 upbm affinity estimate (log intensity, higher = more binding, comparable within an allelic series)"
same,binding signal,[18],"8.57 upbm affinity estimate (log intensity, higher = more binding, comparable within an allelic series)"
CGGCGCCA,binding signal,[1],"8.53 upbm affinity estimate (log intensity, higher = more binding, comparable within an allelic series)"
same,binding signal,[2],"8.36 upbm affinity estimate (log intensity, higher = more binding, comparable within an allelic series)"
same,binding signal,[3],"8.51 upbm affinity estimate (log intensity, higher = more binding, comparable within an allelic series)"
CGTGGACC,binding signal,[1],"8.66 upbm affinity estimate (log intensity, higher = more binding, comparable within an allelic series)"
same,binding signal,[2],"8.61 upbm affinity estimate (log intensity, higher = more binding, comparable within an allelic series)"
same,binding signal,[3],"8.63 upbm affinity estimate (log intensity, higher = more binding, comparable within an allelic series)"
GGAACCCC,binding signal,[1],"8.42 upbm affinity estimate (log intensity, higher = more binding, comparable within an allelic series)"
same,binding signal,[2],"8.48 upbm affinity estimate (log intensity, higher = more binding, comparable within an allelic series)"
same,binding signal,[3],"8.46 upbm affinity estimate (log intensity, higher = more binding, comparable within an allelic series)"
AGGTCTGG,binding signal,[1],"8.53 upbm affinity estimate (log intensity, higher = more binding, comparable within an allelic series)"
same,binding signal,[2],"8.57 upbm affinity estimate (log intensity, higher = more binding, comparable within an allelic series)"
same,binding signal,[3],"8.64 upbm affinity estimate (log intensity, higher = more binding, comparable within an allelic series)"
ACCGGCCA,binding signal,[1],"8.45 upbm affinity estimate (log intensity, higher = more binding, comparable within an allelic series)"
same,binding signal,[2],"8.55 upbm affinity estimate (log intensity, higher = more binding, comparable within an allelic series)"
same,binding signal,[3],"8.63 upbm affinity estimate (log intensity, higher = more binding, comparable within an allelic series)"
CGCCGGGA,binding signal,[1],"8.5 upbm affinity estimate (log intensity, higher = more binding, comparable within an allelic series)"
same,binding signal,[2],"8.44 upbm affinity estimate (log intensity, higher = more binding, comparable within an allelic series)"
same,binding signal,[3],"8.47 upbm affinity estimate (log intensity, higher = more binding, comparable within an allelic series)"
same,binding signal,[19],"10.5 upbm affinity estimate (log intensity, higher = more binding, comparable within an allelic series)"
same,binding signal,[20],"10.5 upbm affinity estimate (log intensity, higher = more binding, comparable within an allelic series)"
ACCGGCCT,binding signal,[1],"8.37 upbm affinity estimate (log intensity, higher = more binding, comparable within an allelic series)"
same,binding signal,[2],"8.52 upbm affinity estimate (log intensity, higher = more binding, comparable within an allelic series)"
same,binding signal,[3],"8.47 upbm affinity estimate (log intensity, higher = more binding, comparable within an allelic series)"
same,binding signal,[19],"10.6 upbm affinity estimate (log intensity, higher = more binding, comparable within an allelic series)"
same,binding signal,[20],"10.5 upbm affinity estimate (log intensity, higher = more binding, comparable within an allelic series)"
AAGCCACC,binding signal,[1],"8.58 upbm affinity estimate (log intensity, higher = more binding, comparable within an allelic series)"
same,binding signal,[2],"8.55 upbm affinity estimate (log intensity, higher = more binding, comparable within an allelic series)"
same,binding signal,[3],"8.63 upbm affinity estimate (log intensity, higher = more binding, comparable within an allelic series)"
GCCGGGCC,binding signal,[1],"8.36 upbm affinity estimate (log intensity, higher = more binding, comparable within an allelic series)"
same,binding signal,[2],"8.42 upbm affinity estimate (log intensity, higher = more binding, comparable within an allelic series)"
same,binding signal,[3],"8.41 upbm affinity estimate (log intensity, higher = more binding, comparable within an allelic series)"
CTCCCGCC,binding signal,[1],"8.4 upbm affinity estimate (log intensity, higher = more binding, comparable within an allelic series)"
same,binding signal,[2],"8.4 upbm affinity estimate (log intensity, higher = more binding, comparable within an allelic series)"
same,binding signal,[3],"8.4 upbm affinity estimate (log intensity, higher = more binding, comparable within an allelic series)"
ACACCCAG,binding signal,[1],"8.69 upbm affinity estimate (log intensity, higher = more binding, comparable within an allelic series)"
same,binding signal,[2],"8.47 upbm affinity estimate (log intensity, higher = more binding, comparable within an allelic series)"
same,binding signal,[3],"8.52 upbm affinity estimate (log intensity, higher = more binding, comparable within an allelic series)"
GCAGCCCC,binding signal,[1],"8.47 upbm affinity estimate (log intensity, higher = more binding, comparable within an allelic series)"
same,binding signal,[2],"8.43 upbm affinity estimate (log intensity, higher = more binding, comparable within an allelic series)"
same,binding signal,[3],"8.5 upbm affinity estimate (log intensity, higher = more binding, comparable within an allelic series)"
same,binding signal,[19],"10.7 upbm affinity estimate (log intensity, higher = more binding, comparable within an allelic series)"
same,binding signal,[20],"10.7 upbm affinity estimate (log intensity, higher = more binding, comparable within an allelic series)"
GGTTCGGA,binding signal,[1],"8.66 upbm affinity estimate (log intensity, higher = more binding, comparable within an allelic series)"
same,binding signal,[2],"8.54 upbm affinity estimate (log intensity, higher = more binding, comparable within an allelic series)"
same,binding signal,[3],"8.53 upbm affinity estimate (log intensity, higher = more binding, comparable within an allelic series)"
GGCTCCGA,binding signal,[1],"8.49 upbm affinity estimate (log intensity, higher = more binding, comparable within an allelic series)"
same,binding signal,[2],"8.4 upbm affinity estimate (log intensity, higher = more binding, comparable within an allelic series)"
same,binding signal,[3],"8.41 upbm affinity estimate (log intensity, higher = more binding, comparable within an allelic series)"
